Bioassay records as filed in PubChem BioAssay.
The list is not random: actives were taken first. Their share in the collection is about 8.1%.
MCF10A rereplic – induces DNA re-replication in MCF 10a normal breast cells; MCF 10A DNA re-replication, Hoechst nuclear intensity, 48 h; Potency, µM (series often up to 46.1 µM), for the others: at the highest dose activity, positive = re-replication, hits mostly activators; hit rate 2.9% among 350,000; AID 624296; further: % of control where 0% means no effect; nearly all actives have a fitted effect of over 50% in size
ELG1 DNA repair – blocks ELG1-dependent DNA repair in HEK293T cells; Potency, µM (highest dose often 46.1 µM), inactives show at the highest dose activity change, negative = inhibition, most hits filed as inhibitors; hit rate 2.3% among 330,000; AID 504467; HEK293T ELG1-luciferase reporter, luminescence, 16 h; DNA damage induced by 5-fluorouridine; further: on the % scale 0 is the no-effect control and ±100 the full control effect; nearly all actives have a fitted effect of over 55% in size
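Reporter activity after DNA damage by 5-fluorouridine is monitored. Compound-treated cells incubate 16 hr at 37 °C, then ONE-Glo is added for 30 min before luminescence reading.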
KB-3-1 tox – kills parental KB-3-1 adenocarcinoma cells; Potency, µM (highest dose often 46.1 µM), usual class: cytotoxic; KB-3-1 viability, CellTiter-Glo ATP luminescence, 72 h; hit rate 1.4% among 400,000; AID 1347075; further: on the % scale 0 is the no-effect control and ±100 the full control effect; nearly all actives have a fitted effect of over 60% in size
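72 h, 37 °C compound treatment of KB-3-1 parental cells; CellTiter-Glo added, 10 min, luminescence read. Data corrected against DMSO-only plates and normalized before curve fitting.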
SW480 rerep – induces DNA re-replication in SW480 colon adenocarcinoma cells; SW480 DNA re-replication, Hoechst DNA content imaging, 48 h; Potency, µM (doses to about 46.1 µM), inactives show at the highest dose re-replication activation, actives largely listed as activators; hit rate 1.8% among 340,000; AID 624297; further: % of control where 0% means no effect; nearly all actives have a fitted effect of over 55% in size
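Image-based read-out: total Hoechst fluorescence of nuclei (405 nm excitation, 500-530 nm emission), with hits raising the fraction of high-intensity nuclei. SW480 colon cells incubated 48 hr with compounds at 37 C.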
KB-V1 MDR tox – kills drug-selected multidrug resistant KB-V1 cells; KB-V1 MDR cells viability, CellTiter-Glo, 72 h; Potency, µM (doses to about 46.1 µM), most hits filed as cytotoxic; hit rate 3.4% among 400,000; AID 1347076; further: on the % scale 0 is the no-effect control and ±100 the full control effect; nearly all actives have a fitted effect of over 60% in size
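qHTS viability screen in drug-selected KB-V1 MDR cells: 72 h compound treatment at 37 degrees C, ATP luminescence end point.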
Active calls of the source: *; i = inactive; ? = inconclusive; . = no result given; ! = not active in a repeat; [ ] = another dose, or the depositor's remark. The call rests on the fitted dose curve; in most records, active means well fitted curve in the direction sought with a large enough effect; inconclusive means small, poorly fitted or top-dose-only effect, or another doubt; inactive means no such curve, though single readings can be large; an effect the other way counts as inactive or inconclusive. Potency means the concentration at half of the fitted maximal effect.

SMILES	MCF10A rereplic	ELG1 DNA repair	KB-3-1 tox	SW480 rerep	KB-V1 MDR tox
c1ccc(C2(N3CCCC3)CCCCC2)cc1	3.9%	.	.	-5.9%	.
Nc1c(C(=O)NCc2ccco2)c2nc3ccccc3nc2n1CCN1CCCCC1	-3.8%	?	i	-2.4%	i
COc1ccc(-n2c(Cc3cccc([N+](=O)[O-])c3)nc3ccccc3c2=O)cc1	1.0%	-18.8%	i	-2.0%	i
C[C@H]1CCC/C=C/C2C[C@H](O)CC2[C@H](O)/C=C/C(=O)O1 (stereo not given in full)	0.259µM*	?	0.0259µM*	?	0.411µM*
Cc1cccc(C(=O)NC(Oc2ccccc2)C(Cl)(Cl)Cl)c1 (stereo not given)	?	12.0%	i	17.8%	i
Cc1cc([N+](=O)[O-])c2ccccc2[n+]1[O-]	16.4µM*	?	0.92µM*	14.6µM*	0.517µM*
CCCC/C(C)=C/[C@@H](NP(=O)(c1ccccc1)c1ccccc1)c1ccccc1	?	18.8%	?	?	?
O=C(c1cccs1)c1cn(Cc2ccccc2Cl)c2ccccc12	17.1%	-3.8%	i	-4.6%	7.31µM*
COc1cccc(O)c1CN1CCCC(C(=O)c2sccc2C)C1 (stereo not given)	28.2%[9.22 µM]	?	i	?	?
COC(=O)C1=C(c2ccc(F)cc2OCc2ccccc2)C[C@@H]2CC[C@H]1N2C(=O)NC1Cc2ccccc2C1	?	-10.0%	?	3.4%	i
Cc1ccc2c(c1)C1CN(C)CCC1N2C(=O)c1cn(-c2ccccc2)nc1-c1ccccc1 (stereo not given)	20.6µM*	?	i	?	i
N#Cc1ccc(C(=O)N2Cc3cnnn3-c3ccccc3C2C#N)cc1 (stereo not given)	?	.	i	-4.9%[9.22 µM]	i
Nc1ccc2nc3c(c(Cl)c2c1)CCCC3	16.4µM*	?	?	?	?
O=C(COc1ccc(Br)cc1)N1CCN(Cc2c[nH]c3ccccc23)CC1	?	?	i	?	18.4µM*
O=c1[nH]c(=S)n(CCC2=CCCCC2)c(O)c1C=NCCCn1ccnc1	?	10.2%	i	-3.0%	i
C=CCNC(=O)c1c(N)n(CCN2CCOCC2)c2nc3ccccc3nc12	5.8µM*	-29.3%	i	7.6%	i
CC(C)NS(=O)(=O)c1ccc(OCC(=O)N2CCN(Cc3ccc4c(c3)OCO4)CC2)c(Cl)c1	27.9%	11.6µM*	i	-2.2%	i
COc1ccc(-c2nn(CCC#N)cc2C(=O)Nc2ccccc2)cc1OC	-1.7%	0.8%	i	-5.6%	i
COC(=O)C1=C(c2ccccc2)C[C@@H]2CC[C@H]1N2C(=O)NCc1cccc2ccccc12	-1.2%	.	i	-9.8%	i
BrCC(Br)(Br)Br	?	28.4%	i	4.8%	i
N#CC(C#N)=Cc1ccc(C=C(C#N)C#N)cc1	?	-12.1%	?	?	?
COC1C(O)C(C)OC(OC2CCC3(C)C(CCC4C3C(O)CC3(C)C(C5=CC(=O)OC5)CCC43O)C2)C1O (stereo not given)	0.259µM*	.	0.206µM*	1.3µM*	0.184µM*
COc1cc2c(cc1OC)-c1c(OC)c(OC)cc3c1[C@H](C2)N(C)CC3	12.9%	0.2%	?	-0.7%	13µM*
COc1cc(OC)cc(-c2sc3ccc(OC)cc3c2-c2ccc(OCCN3CCOCC3)cc2)c1	?	6.51µM*	i	?	i
COc1cc2cc(C(=O)N3CC(COS(C)(=O)=O)c4ccc(O)cc43)[nH]c2c(OC)c1OC (stereo not given)	-7.3%	.	?	-7.8%	0.0092µM*
SMILES	MCF10A rereplic	ELG1 DNA repair	KB-3-1 tox	SW480 rerep	KB-V1 MDR tox
CC(=O)OC1C2CCC1C(N1CCCCC1)CC2 (stereo not given)	-4.6%	12.9%	i	-11.5%	i
Cc1ccc(O)c(C(=O)c2cc(C(=O)NCCC(C)C)c(=O)n(CCC(C)C)c2)c1	?	?	i	?	?
CC(=O)N(C1=NCCCS1)c1ccccc1Cl	0.581µM*	6.5%	i	-14.0%	i
CC1CCC/C=C/C2CC(O)CC2C(O)/C=C/C(=O)O1 (stereo not given)	?	0.651µM*	?	0.103µM*	?
COc1ccc([C@@H](O)[C@@H](N)c2ccccc2)cc1	16.4%	.	i	-6.0%	i
c1ccc2c(c1)OCC(C1=NCCN1)O2 (stereo not given)	18.4µM*!	8.6%	?	?	i
NC(=O)c1c(Br)n(C2OC(CO)C(O)C2O)c2ncnc(N)c12 (stereo not given)	2.31µM*	.	4.11µM*	?	9.2µM*
CN(C)S(=O)(=O)c1ccc(C(=O)NNc2nc(-c3ccccc3)c3cc(Br)ccc3n2)cc1	4.5%	23.1µM*	i	13.6%	?
CCOC(=O)[C@]12Cc3cc(C)ccc3[C@H]1N(CCC(=O)OC)C(=O)c1ccccc12	.	.	13µM*	.	4.11µM*
CCc1ccc(N2C(=O)NC(=O)/C(=C\c3cc(C)n(-c4cc(C(=O)O)cc(C(=O)O)c4)c3C)C2=O)cc1	2.8%	0.7%	i	-3.6%	i
O=C1NC(=O)C(=Cc2ccc(Sc3ccccc3)o2)C(=O)N1	?	?	i	?	?
Cc1cccc(NC(=O)N2CCCC2)c1	-12.7%	16.1%	i	12.3%	i
C[C@]12CC[C@H]3[C@@H](CCC4=CC(=O)CC[C@@H]43)[C@@H]1CC[C@@H]2O	2.1%	-3.9%	10.3µM*	-28.7%	2.31µM*
O=C(CCCCCCCCCCC(=O)NCc1cccnc1)NCc1cccnc1	0.5%	3.66µM*	?	-12.2%	?
O=C1CN=C(c2ccccc2)c2cc(Cl)ccc2N1	1.3%	18.4%	i	-32.7%	i
COc1cccc(CNCCc2ccc3c(c2)OCO3)c1OC	5.2%	?	i	27.7%	i
N#Cc1ccccc1Cn1cc(C(=O)c2ccccc2F)c2ccccc21	17.7%	?	i	8.4%	2.31µM*
N=C1c2ccccc2CN1NC(=O)c1ccc(Cl)cc1	-0.2%	-3.3%	i	-4.5%	i
COc1ccc(CC(C)NC2CCCCCC2)cc1 (stereo not given)	-8.0%	5.5%	i	-1.5%	i
C#C[C@]1(O)CC[C@H]2[C@@H]3CCC4=Cc5nc6nc7ccccc7n6cc5C[C@]4(C)[C@H]3CC[C@@]21C	?	7.94µM*	i	7.94µM*	?
CNCC(O)c1cc(OCc2ccccc2)c(OCc2ccccc2)cc1F (stereo not given)	25.0%	.	?	21.5%	18.4µM*
CC(C)(C)N1C(=O)NC(=O)/C(=C\c2ccc3c(c2)CCN3CCCCl)C1=O	3.5%	4.8%	i	-42.1%	?
COC(=O)C1=C(C(=O)OC)SC2(S1)C(C(=O)OC)=C(C(=O)OC)Sc1c2ssc1=O	?	.	?	1.03µM*	?
CC(C)CNC(=O)c1c(N)n(Cc2ccc3c(c2)OCO3)c2nc3ccccc3nc12	?	?	?	2.59µM*	?
